Measurements published in PubChem BioAssay (NCATS).
Inconclusive results are not listed. A call without a number means that no potency is given here. Activity calls are given as the source filed them. The call rests on the fitted dose curve; in most records, active means well fitted cell-killing curve with a large enough effect; inconclusive means small, poorly fitted or top-dose-only effect; inactive means flat fitted curve, though single readings scatter.

Assay: Quantitative highthroughput screen to assess conditional lethalithy of NOMO1 cells grown in RPMI1640 with untreated serum (RPMI+s) (AID 1963876); further: nearly all actives have a fitted effect of over 35% in size
Details: NOMO1 AML cells in RPMI+serum, CellTiter-Glo viability, 48 h; series mostly up to 45.8 µM
In short: (§1)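 Each medium arm—HPLM with 10% dialyzed FBS, or RPMI1640 with 5 mM glucose and 10% untreated or dialyzed FBS—was screened against an 11-point, 3-fold compound titration for 48 h at 37 °C, with CellTiter-Glo luminescence as endpoint.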
Potency means the concentration at half of the fitted maximal effect.

Row | SMILES | Potency
1 | COCCOC(=O)C1=C(C)NC2=C(C(=O)CC(c3ccccc3OC)C2)C1c1cccc(O)c1 (configuration not stated) | inactive
2 | CC(O)(C#Cc1ccc2c(c1)N(c1nc(N)ncc1Cl)CC2)c1nccs1 (configuration not stated) | inactive
3 | CN(C)c1ccc(Nc2nc(N)n(C(=O)c3c(F)cccc3F)n2)cc1 | inactive
4 | CCC(=O)N1CCN(c2ccc(-n3c(=O)ccc4cnc5ccc(-c6cnc7ccccc7c6)cc5c43)cc2C(F)(F)F)CC1 | 0.132 µM (active)

Assay: Quantitative highthroughput screen to assess conditional lethalithy of NOMO1 cells grown in RPMI1640 with dialyzed fetal bovine serum (RPMI+ds) (AID 1963877); further: nearly all actives have a fitted effect of over 30% in size
Details: NOMO1 in RPMI+dialyzed FBS viability, ATP luminescence, 48 h; series mostly up to 45.8 µM
In short: as §1

Row | SMILES | Potency
5 | COCCOC(=O)C1=C(C)NC2=C(C(=O)CC(c3ccccc3OC)C2)C1c1cccc(O)c1 (configuration not stated) | inactive
6 | CC(O)(C#Cc1ccc2c(c1)N(c1nc(N)ncc1Cl)CC2)c1nccs1 (configuration not stated) | inactive
7 | CN(C)c1ccc(Nc2nc(N)n(C(=O)c3c(F)cccc3F)n2)cc1 | 11.8 µM (active)
